The text below walks through data of PubChem BioAssay AID651871 (Sanford-Burnham Center for Chemical Genomics, 2012).

“And” between values parts separate entries of the source, which are not always exact repeats. Equal entries are not always repeated.

The test system of this assay is HL-1. Kind of assay: cardiomyocyte survival under oxidative or metabolic stress – cell-based, panel, H9c2 and HL-1, ATP luminescence, set 2, SAR follow-up (AID 651871).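 Further: cells exposed to stressor for 2 h before ATP readout; reference of the scale not given here.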 Conditions: H9c2/HL-1 cardiomyocytes, H2O2 oxidative stress; with H2O2, run 2, at 79 µM (top of the series).
In the case of `CCOC(=O)c1cccc(NC(=O)CNC(=O)c2cc(-c3cc(OC)c(OC)c(OC)c3)nc3ccccc23)c1`, the activity (protection/inhibition) came out at 44%.
Under `COc1ccc2c(c1OC)C(=O)N1c3ccccc3C(=O)N(Cc3cccc(Cl)c3Cl)C21` (centres undefined) stands -0.168% and -1.52% and -3.02%.
Under `COc1cc(-c2cc(C(=O)Nc3cccc(C(=O)NCc4ccccc4)c3)c3ccccc3n2)cc(OC)c1OC` stands 25%; under `COc1ccc2nc(-c3cc(OC)c(OC)c(OC)c3)cc(C(=O)NCC(=O)Nc3ccc(C(C)=O)cc3)c2c1`, 27.5% and 38.9%.
